The list is not random: actives were taken first. Their share in the collection is about 5.9%.
rTrxR1 inhibitor – rat TrxR1 inhibition; Potency, µM (doses to about 114 µM), actives largely listed as inhibitors; AID 588453; recombinant rTrxR1, NADPH fluorescence consumption, selenite substrate; O89049; hit rate 1% among 390,000; also: nearly all actives have a fitted effect of over 65% in size
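Rat TrxR1 (90 nM in the dispensed reagent) was pre-reduced with 400 uM NADPH for 5 min at room temperature, then incubated with compound for 15 min. After 400 uM selenite was added, NADPH fluorescence (Ex 340/Em 450 nm) was followed for 8 min.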
GALK inh – blocks human galactokinase activity. P51570. Potency, µM (top dose mostly 57.5 µM), hits mostly inhibitors. AID 1868. hit rate 0.007% among 270,000. Purified GALK, Kinase-Glo residual ATP luminescence
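Luminescence from leftover ATP (Ultra-Glo luciferase/luciferin) served as read-out after a 1 h room-temperature reaction of 5 nM GALK with 35 uM ATP and 100 uM galactose.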
Coupling enz – inhibits coupling enzyme system, counter-screen for aldolase hits | coupling enzyme system counterscreen, AmpLite Red fluorescence | activity change, negative = inhibition, % at 58.2 µM, hits read low | hit rate 0.67% among 290,000 | AID 2472; in the data active = activity change below about -30%
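Fluorescence at 525 nm excitation and 598 nm emission measured inhibition of the coupled detection system without aldolase. Compounds (at 57.5 uM final) were preincubated 10 min at room temperature with coupling enzyme reagent before a 20 min substrate/AmpLite Red step.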
VP16 counter – inhibits Gal4-VP16 luciferase reporter, ROR gamma counter-screen; Drosophila S2 Gal4-VP16 UAS-luciferase, luminescence, 20 h; Potency, µM (titrated, usually from 53.6 µM), usual class: inhibitors; hit rate 3.5% among 310,000; AID 2546;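 also: Gal4-VP16 expression switched on by copper sulfate through the metallothionein promoter; nearly all actives have a fitted effect of over 50% in size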
TrxR1 substrate – is turned over as a substrate by rat TrxR1; Potency, µM (titrated, usually from 114 µM); AID 588456; O89049; hit rate 0.01% among 390,000; purified TrxR1 substrate turnover, NADPH consumption readout; also: nearly all actives have a fitted effect of over 50% in size
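Rat TrxR1, dispensed at 90 nM, was prereduced with 400 uM NADPH (final) for 5 min at ~22 deg C, then incubated with compound 15 min before 400 uM selenite. A first-read NADPH fluorescence drop versus no-compound background flagged substrates.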
RORgamma inh – ROR gamma (mouse) transcription inhibition | P51450 | Drosophila S2 Gal4-RORgamma UAS-luciferase reporter, 20 h | Potency, µM (series often up to 53.6 µM), usual class: inhibitors | hit rate 5.4% among 310,000; also: nearly all actives have a fitted effect of over 60% in size
Target sequence (P51450 whole entry, looked up, the tested form may be a part): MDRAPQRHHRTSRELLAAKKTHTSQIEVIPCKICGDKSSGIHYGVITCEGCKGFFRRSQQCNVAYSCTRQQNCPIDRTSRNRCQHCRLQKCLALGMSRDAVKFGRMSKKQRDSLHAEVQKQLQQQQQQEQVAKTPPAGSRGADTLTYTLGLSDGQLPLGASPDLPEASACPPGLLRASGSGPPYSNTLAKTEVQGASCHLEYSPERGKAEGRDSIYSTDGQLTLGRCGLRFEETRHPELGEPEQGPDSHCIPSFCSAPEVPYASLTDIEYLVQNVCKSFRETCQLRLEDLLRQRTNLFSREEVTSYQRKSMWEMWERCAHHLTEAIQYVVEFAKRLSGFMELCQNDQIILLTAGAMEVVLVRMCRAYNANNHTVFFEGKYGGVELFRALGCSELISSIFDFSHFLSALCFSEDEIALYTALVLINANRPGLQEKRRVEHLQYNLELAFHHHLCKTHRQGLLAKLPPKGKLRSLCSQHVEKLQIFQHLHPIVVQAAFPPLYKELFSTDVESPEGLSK
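A Gal4/UAS one-hybrid system in insect cells: metallothionein-promoter Gal4–ROR gamma fusion plus Photinus luciferase reporter. Copper sulfate 700 uM final, 20 hr ambient incubation, luminescent detection after 10 min with reagent.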
A number is an active result; i = inactive; ? = inconclusive; nt = not tested or not shown; ! = a repeat was not active; [ ] = dose if it differs, or a comment. Unless noted, calls follow the shape of the dose curve; as a rule, active = well fitted curve in the direction sought with a large enough effect; inconclusive = small, poorly fitted or top-dose-only effect, or another doubt; inactive = no such curve, though single readings can be large; an effect the other way counts as inactive or inconclusive.

SMILES	rTrxR1 inhibitor	GALK inh	Coupling enz	VP16 counter	TrxR1 substrate	RORgamma inh
CC(=O)Nc1ccc(Cl)c(C(N)=O)c1	i	i	i	i	i	i
CC1(C)CC(=O)C(CC(=O)Nc2ccc(S(N)(=O)=O)cc2)=C(O)C1	i	i	i	i	i	i
COC(=O)Cc1ccc(NC(=O)c2ccc3c(c2)C(=O)N(Cc2cccnc2)C3=O)cc1	i	i	nt	?	i	i
O=S(=O)(NC(=S)NC1CCCCC1)c1ccc(Cl)cc1	2.8µM	i	i	5.6µM	i	2.2µM
S=c1[nH]c(-c2ccccc2)cn1/N=C/c1cccs1	i	nt	i	?	i	?
Cc1ccc(-c2nc(CS(=O)CC(=O)NC3CCCCC3)c(C)o2)cc1 (stereo not drawn)	?	i	nt	i	i	i
Cc1cc(C2=NNC(=NC3CCCCC3)SC2)c(C)n1-c1c(C)n(C)n(-c2ccccc2)c1=O	i	i	i	i	i	i
COc1ccc(Cn2c(O)c(/C=N/NC(=O)c3cccnc3)c3ccccc3c2=O)cc1	i	i	i	i	i	6.3µM
CNC(C)C#Cc1c(-c2cc(OC)c(OC)c(OC)c2)noc1C (stereo not drawn)	71µM!	nt	i	i	i	i
CCC1S/C(=N/N=C/c2cccs2)NC1=O (stereo not drawn)	i	i	i	4µM	i	0.79µM
Cn1cccc1/C=C1\SC(=S)N(NC(=O)c2ccccc2O)C1=O	i	i	i	i	i	i
C=CCNC(=S)NCC1COc2ccccc2O1 (stereo not drawn)	i	i	i	i	i	11µM
Cc1ccccc1OCC(=O)OCC(=O)NC1CCCCCC1	i	nt	nt	nt	i	nt
Cc1csc(N/N=C/c2ccc([N+](=O)[O-])cc2)n1	i	i	i	i	i	i
CC(C)C(c1nnnn1CCc1ccccc1)N1CCC(C(N)=O)CC1 (stereo not drawn)	i[11.4 µM]	i	i	i	i	i
O=C1CN=C(Nc2ccccc2)N1Cc1cccs1	i	nt	i	?	i	i
O=C(NC(=S)NCc1ccncc1)c1ccccc1	i	i	i	i	i	i
O=C(NC(=S)NCc1cccnc1)c1ccc([N+](=O)[O-])cc1	i	i	i	?	i	8.9µM
O=S(=O)(Nc1cc(Sc2ncn[nH]2)c(O)c2ccccc12)c1ccccc1	11µM	i	-55	7.1µM	25µM	7.9µM
O=C(N/N=C/c1c(O)n(Cc2ccccc2)c(=O)c2ccccc12)c1cccnc1	i	i	i	i	i	11µM
COc1ccc(N2CCC(CNC(=O)Nc3ccc(OC)cc3OC)C2)cc1 (stereo not drawn)	i	i	-31	i	i	i
O=C(Nc1nccs1)c1cc(-c2ccccc2)nc2ccccc12	i	i	i	?	i	11µM
CC12CCCC[C@@H]1CCC1C2CCC2(C)C1CC[C@@]2(O)CNCCO (stereo partly drawn)	i	nt	i	i	i	i
O=C(/C=C/c1ccccc1)CCN1CCOCC1	0.56µM	nt	nt	nt	i	nt
NC(=O)C1CCN(C(=O)/C=C/c2cc(Br)ccc2F)CC1	i	i	i	i	i	i
SMILES	rTrxR1 inhibitor	GALK inh	Coupling enz	VP16 counter	TrxR1 substrate	RORgamma inh
O=c1[nH]c(C(F)(F)F)nc2ccc3ccccc3c12	i	i	i	i	i	i
COc1cc(/C=N/NC(=O)c2ccc(COc3cc(C)ccc3C(C)C)cc2)cc(OC)c1O	i	i	i	15.8µM	i	?
Cc1ccc(C(=O)NC(=S)NCc2cccnc2)cc1C	i	i	i	?	i	13µM
Cc1ccc2oc(-c3ccc(C)c(NC(=O)/C=C/c4ccco4)c3)nc2c1	32µM	nt	nt	nt	i	nt
CCc1cc2cc(C)cc(C)c2[nH]c1=S	i	i	i	i	i	7.1µM
O=C(Nc1ccc(Cl)cc1C(=O)Nc1ccccn1)c1ccco1	i	i	i	?	i	13µM
COCCNC(=S)N/N=C(\C)c1ccccc1OC	i	i	i	6.3µM	i	2.5µM
O=c1c2c(nc3cc(-c4ccc(F)cc4)[nH]n13)CCCC2	i	i	i	11µM	i	8.9µM
COc1ccc(N(CC(=O)NCCSc2ccccn2)S(C)(=O)=O)cc1	i	i	i	i	i	i
Cc1cccc(C(=O)NC(=S)N2CCN(C(=S)NC(=O)c3cccc(C)c3)CC2)c1	i	i	i	0.79µM	i	0.79µM
C=C1CCN(C(Cc2ccccc2)C(=O)NCc2ccc(Cl)c(Cl)c2)S(=O)(=O)c2ccccc21 (stereo not drawn)	i	nt	i	i	i	i
CCCCc1ccc(NC(=O)COc2ccc(C(=O)Nc3ccccc3C)cc2)cc1	nt	i	i	11µM	nt	?
CCN(C(=S)NC(=O)C1CCCC1)C1CCCCC1	i	i	i	?	i	4.5µM
Cc1cccc(C(=O)Nc2nnc(-c3ccncc3)o2)c1	i	i	i	2.8µM	i	3.2µM
CCCN(CCC)C(=O)CC(c1ccc(F)cc1)c1ccco1 (stereo not drawn)	35µM	i	i	i	i	i
O=C(NC1CCC(O)CC1)c1cc(-c2ccc(Cl)cc2)nc2ccccc12 (stereo not drawn)	i	nt	nt	nt	i	nt
CCc1cc[n+](CC(=O)Nc2ccc(Cl)cc2Cl)cc1	i	i	i	i	i	i
COc1ccc2nc3ccccc3nc2c1NC(=O)c1ccc(Cl)cc1Cl	i	i	-33	i	i	i
CC(C)OCCCn1c(-c2ccc(Br)cc2)c[nH]c1=S	?	i	i	2.8µM	i	1µM
Cc1ccc(Cl)cc1NC(=O)CSc1nc2ccccc2c2nc(-c3ccccc3)nn12	i	nt	nt	nt	i	nt
O=C(NC1CC1)C1CCN(S(=O)(=O)c2ccc(Cl)c([N+](=O)[O-])c2)CC1	i	nt	nt	nt	i	nt
COc1cc(CO)ccc1OCC(=O)N1CCc2ccccc21	i	i	i	?	i	2.5µM
O=CN/N=C/c1c(O)ccc2ccccc12	i	i	i	2.8µM	i	0.79µM
CC(NC(=O)c1ccccc1Br)C1CC2CCC1C2 (stereo not drawn)	i	nt	nt	nt	i	nt
Cc1cc(C)n(-c2ccc(C(=O)Nc3ccc(S(=O)(=O)NCc4ccco4)cc3)cc2)n1	i	i	i	15.8µM	i	?
SMILES	rTrxR1 inhibitor	GALK inh	Coupling enz	VP16 counter	TrxR1 substrate	RORgamma inh
CC12CCC(C1)C(C)(C)C2NS(=O)(=O)c1ccc(F)cc1 (stereo not drawn)	i	nt	nt	nt	i	nt
CC(C)NC(=O)CCCC(=O)NC(C)C	i	i	i	i	i[0.457 µM]	i
COc1cccc(-c2c(C(=O)N/N=C(\C)c3ccc(Cl)s3)nnn2-c2nonc2N)c1	i	i	i	10µM	i	i
Cc1ccc(NS(=O)(=O)c2ccccc2Cl)c2c1CC(C)(C)O2	i	i	nt	i	i	i
CN(C)c1cc(Cl)c2nonc2c1N	i	?	-30	i	i	i
COc1ccc(O)c(C(=O)CC(=O)c2cccnc2)c1	i	nt	nt	nt	i	nt
CN1CCN(C(=O)c2cc(COc3c(F)cccc3F)on2)CC1c1ccccc1 (stereo not drawn)	i	i	i	7.1µM	i	7.1µM

High-throughput results as filed in PubChem.
